Source: the supplement of paper PMC10849652
Of roughly 7,900 targets only a part is listed; those with a hit were picked by preference. About 0.6% of all pairs of compound and target were hits. A number with no mark means an inactive call.

What was measured:
Experiment in all cases: log2 fold change, soluble protein after heating vs DMSO (PISA); higher = thermal stabilisation; K562 cells, 10 uM, 30 min; active = over 0.2 and 3.5 SD of the protein, either way, in both replicates (recomputed)
[1] = compound: C1=CC=C(C=C1)[C@H](COC2=CC3=C(C=C2)NC(=O)N3)NC(=O)C4=CC=CN(C4=O)CC5=CC(=C(C=C5)F)F
In short: (§1)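 Aliquots of K562 cells (2×10^6 cells/mL) treated with 10 μM compound for 30 min were heated for 3 min over 48°C-58°C. After pooling and extraction in PBS with 0.5% NP-40 at 4°C, soluble protein from a 21,000xg, 90 min spin was quantified by TMTpro 16plex LC-MS/MS with channel sums equalised. Thermal stability is expressed against control samples, from duplicates, as a log2 fold change.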

[2] = compound: CC1=C(SC2=C1C(=N[C@H](C3=NN=C(N32)C)CC(=O)N)C4=CC=C(C=C4)Cl)C
In short: as §1

[3] = compound: CC1=C2C(=CC=C1)N=C(N(C2=O)C3=CC=CC=C3C)CN4C=NC5=C(N=CN=C54)N
In short: as §1

[4] = compound: Cc1sc2c(c1C)C(c1ccc(Cl)cc1)=N[C@@H](CC(=O)OC(C)(C)C)c1nnc(C)n1-2
In short: as §1

[5] = compound: c1ccc([C@@H]2C[C@H]2NC2CCNCC2)cc1
In short: as §1

Sequence of UniProt Q9NUY8 (Q9NUY8 whole entry, looked up): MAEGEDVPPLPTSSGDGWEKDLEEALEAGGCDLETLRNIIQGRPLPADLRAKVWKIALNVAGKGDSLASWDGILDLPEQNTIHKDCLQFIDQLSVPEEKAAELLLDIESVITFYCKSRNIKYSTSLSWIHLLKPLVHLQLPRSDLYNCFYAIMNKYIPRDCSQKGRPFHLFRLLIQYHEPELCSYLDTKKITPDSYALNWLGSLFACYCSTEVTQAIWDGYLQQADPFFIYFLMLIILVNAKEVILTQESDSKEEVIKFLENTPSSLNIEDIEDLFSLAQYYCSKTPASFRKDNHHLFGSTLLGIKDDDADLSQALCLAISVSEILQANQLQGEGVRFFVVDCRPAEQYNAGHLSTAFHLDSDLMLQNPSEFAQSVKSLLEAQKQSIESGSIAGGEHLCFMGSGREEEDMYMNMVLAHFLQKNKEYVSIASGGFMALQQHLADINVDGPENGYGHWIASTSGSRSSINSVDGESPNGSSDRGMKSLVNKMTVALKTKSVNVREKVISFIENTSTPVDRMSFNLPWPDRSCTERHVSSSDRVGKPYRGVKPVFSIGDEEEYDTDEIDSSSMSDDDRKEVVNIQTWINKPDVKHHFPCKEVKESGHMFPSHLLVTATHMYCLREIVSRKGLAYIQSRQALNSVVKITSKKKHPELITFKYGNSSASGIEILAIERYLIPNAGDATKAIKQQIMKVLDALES
Sequence of UniProt P35270 (P35270 whole entry, looked up): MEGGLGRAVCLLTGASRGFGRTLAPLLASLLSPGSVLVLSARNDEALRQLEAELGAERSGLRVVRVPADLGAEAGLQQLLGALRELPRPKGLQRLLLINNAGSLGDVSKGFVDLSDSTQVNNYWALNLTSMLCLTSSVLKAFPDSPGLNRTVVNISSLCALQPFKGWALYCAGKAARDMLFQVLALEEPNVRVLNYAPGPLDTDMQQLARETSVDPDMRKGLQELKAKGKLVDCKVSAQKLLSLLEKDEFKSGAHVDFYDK
Sequence of UniProt Q9C0B7 (Q9C0B7 whole entry, looked up): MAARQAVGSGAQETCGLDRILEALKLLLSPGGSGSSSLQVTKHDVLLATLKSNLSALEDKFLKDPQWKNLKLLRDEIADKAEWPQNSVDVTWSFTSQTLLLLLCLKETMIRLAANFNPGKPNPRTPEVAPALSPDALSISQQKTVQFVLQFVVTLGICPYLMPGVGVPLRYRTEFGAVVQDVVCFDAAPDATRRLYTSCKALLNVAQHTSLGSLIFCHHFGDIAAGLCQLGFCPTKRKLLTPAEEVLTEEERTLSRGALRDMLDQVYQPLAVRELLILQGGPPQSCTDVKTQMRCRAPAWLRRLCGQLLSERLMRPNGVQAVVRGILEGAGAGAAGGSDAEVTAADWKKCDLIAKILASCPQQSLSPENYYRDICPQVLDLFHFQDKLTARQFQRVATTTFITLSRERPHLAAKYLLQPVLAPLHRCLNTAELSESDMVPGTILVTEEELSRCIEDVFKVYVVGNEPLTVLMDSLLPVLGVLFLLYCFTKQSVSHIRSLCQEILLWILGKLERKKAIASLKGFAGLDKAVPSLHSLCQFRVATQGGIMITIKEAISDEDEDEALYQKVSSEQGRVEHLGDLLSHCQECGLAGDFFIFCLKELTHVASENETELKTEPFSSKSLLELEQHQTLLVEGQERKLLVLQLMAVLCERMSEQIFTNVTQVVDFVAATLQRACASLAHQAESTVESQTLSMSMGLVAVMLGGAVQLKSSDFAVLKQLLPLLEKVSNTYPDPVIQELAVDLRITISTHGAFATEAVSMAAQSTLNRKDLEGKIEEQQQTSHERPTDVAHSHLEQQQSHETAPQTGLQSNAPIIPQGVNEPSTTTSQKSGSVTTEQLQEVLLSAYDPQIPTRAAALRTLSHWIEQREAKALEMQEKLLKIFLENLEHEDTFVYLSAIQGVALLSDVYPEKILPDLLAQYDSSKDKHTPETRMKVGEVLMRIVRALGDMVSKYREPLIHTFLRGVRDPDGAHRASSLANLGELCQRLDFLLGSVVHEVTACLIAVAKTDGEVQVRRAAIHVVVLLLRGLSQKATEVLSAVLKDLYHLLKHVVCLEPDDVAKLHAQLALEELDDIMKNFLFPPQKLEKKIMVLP
Sequence of UniProt Q8IY18 (Q8IY18 whole entry, looked up): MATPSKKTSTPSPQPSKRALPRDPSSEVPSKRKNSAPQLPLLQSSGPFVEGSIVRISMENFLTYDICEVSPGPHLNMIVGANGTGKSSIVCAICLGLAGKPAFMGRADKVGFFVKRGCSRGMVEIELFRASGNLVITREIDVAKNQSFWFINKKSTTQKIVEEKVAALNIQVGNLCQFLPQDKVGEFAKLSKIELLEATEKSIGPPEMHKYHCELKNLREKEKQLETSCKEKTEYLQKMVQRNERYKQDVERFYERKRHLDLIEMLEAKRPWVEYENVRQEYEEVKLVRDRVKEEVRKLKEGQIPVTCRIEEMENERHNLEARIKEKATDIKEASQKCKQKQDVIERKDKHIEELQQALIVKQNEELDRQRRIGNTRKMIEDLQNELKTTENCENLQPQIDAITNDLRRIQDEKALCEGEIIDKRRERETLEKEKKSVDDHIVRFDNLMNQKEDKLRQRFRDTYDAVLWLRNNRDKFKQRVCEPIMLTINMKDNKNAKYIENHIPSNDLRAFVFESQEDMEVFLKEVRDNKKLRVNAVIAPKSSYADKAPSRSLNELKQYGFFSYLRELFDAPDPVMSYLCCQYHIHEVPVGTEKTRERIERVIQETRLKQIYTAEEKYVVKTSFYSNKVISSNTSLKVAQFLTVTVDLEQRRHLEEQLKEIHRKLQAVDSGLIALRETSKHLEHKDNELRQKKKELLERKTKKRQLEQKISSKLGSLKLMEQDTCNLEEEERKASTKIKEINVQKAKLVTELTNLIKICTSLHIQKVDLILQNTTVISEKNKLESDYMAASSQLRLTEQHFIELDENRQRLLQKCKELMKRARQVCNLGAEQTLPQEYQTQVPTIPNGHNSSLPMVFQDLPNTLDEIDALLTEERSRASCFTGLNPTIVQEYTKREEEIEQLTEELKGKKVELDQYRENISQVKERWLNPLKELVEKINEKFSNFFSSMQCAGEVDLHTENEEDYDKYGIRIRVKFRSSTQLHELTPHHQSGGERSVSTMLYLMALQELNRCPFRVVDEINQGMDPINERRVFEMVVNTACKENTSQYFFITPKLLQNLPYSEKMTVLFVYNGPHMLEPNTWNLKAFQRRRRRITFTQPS
Sequence of UniProt Q9P289 (Q9P289 whole entry, looked up): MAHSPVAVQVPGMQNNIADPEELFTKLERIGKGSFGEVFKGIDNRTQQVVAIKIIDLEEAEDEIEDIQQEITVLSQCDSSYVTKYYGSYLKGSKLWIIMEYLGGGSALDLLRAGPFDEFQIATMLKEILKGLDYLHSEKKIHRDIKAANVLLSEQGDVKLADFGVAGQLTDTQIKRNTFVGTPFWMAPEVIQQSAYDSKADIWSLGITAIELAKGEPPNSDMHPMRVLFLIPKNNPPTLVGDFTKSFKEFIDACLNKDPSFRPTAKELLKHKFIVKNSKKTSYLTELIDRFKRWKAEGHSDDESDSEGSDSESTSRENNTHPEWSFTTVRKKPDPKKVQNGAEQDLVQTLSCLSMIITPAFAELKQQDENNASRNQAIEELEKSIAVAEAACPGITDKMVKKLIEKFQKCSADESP
Sequence of UniProt Q9UNL2 (Q9UNL2 whole entry, looked up): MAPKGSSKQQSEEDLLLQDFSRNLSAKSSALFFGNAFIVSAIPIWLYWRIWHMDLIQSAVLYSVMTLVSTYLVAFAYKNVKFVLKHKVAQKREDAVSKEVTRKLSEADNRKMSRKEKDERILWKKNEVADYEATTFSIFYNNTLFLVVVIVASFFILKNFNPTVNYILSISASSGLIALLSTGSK
Sequence of UniProt Q6J4K2 (Q6J4K2 whole entry, looked up): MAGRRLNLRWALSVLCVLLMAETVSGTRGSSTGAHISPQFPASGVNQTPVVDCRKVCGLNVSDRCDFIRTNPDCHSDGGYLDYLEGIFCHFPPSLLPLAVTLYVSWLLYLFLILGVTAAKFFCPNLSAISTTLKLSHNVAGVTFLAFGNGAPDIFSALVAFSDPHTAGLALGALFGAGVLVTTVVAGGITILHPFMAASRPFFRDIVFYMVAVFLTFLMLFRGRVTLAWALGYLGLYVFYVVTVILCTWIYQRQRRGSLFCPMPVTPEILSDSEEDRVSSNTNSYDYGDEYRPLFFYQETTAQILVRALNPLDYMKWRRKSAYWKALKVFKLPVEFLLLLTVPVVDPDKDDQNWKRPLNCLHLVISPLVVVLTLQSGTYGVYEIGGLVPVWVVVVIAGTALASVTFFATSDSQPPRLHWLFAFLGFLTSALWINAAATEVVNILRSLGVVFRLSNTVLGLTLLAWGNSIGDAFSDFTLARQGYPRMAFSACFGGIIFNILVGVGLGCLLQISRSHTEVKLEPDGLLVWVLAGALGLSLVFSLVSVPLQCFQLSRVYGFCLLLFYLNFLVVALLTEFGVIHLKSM
Sequence of UniProt Q13242 (Q13242 whole entry, looked up): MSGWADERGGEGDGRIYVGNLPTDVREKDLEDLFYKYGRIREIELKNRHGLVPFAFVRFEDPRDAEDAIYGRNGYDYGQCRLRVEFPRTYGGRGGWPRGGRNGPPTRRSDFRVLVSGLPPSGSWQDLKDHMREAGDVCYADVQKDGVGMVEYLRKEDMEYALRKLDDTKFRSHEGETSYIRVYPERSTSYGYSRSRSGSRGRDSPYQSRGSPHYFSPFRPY
Sequence of UniProt O95772 (O95772 whole entry, looked up): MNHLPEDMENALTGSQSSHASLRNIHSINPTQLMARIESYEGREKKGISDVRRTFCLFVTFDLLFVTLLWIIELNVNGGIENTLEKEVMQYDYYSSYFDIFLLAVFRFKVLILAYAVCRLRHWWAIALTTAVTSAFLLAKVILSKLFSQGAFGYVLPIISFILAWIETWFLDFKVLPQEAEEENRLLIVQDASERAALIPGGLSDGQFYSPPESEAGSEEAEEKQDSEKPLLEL

Target | log2 fold change [1] | log2 fold change [2] | log2 fold change [3] | log2 fold change [4] | log2 fold change [5]
SOX5 (UniProt P35711) | -0.033 | 0.005 | -0.058 | -0.018 | -0.022
SPAG9 isoform 4 (UniProt O60271) | 0.15 | 0.006 | -0.048 | 0.028 | 0.025
SMAD9 (UniProt O15198) | -0.104 | 0.094 | -0.001 | 0.076 | -0.054
TJP2 isoform 7 (UniProt Q9UDY2) | -0.03 | 0.084 | 0.081 | 0.04 | -0.044
TFAM (UniProt Q00059) | 0.062 | -0.046 | -0.018 | 0.108 | 0.009
STK26 (UniProt Q9P289) | -0.077 | -0.029 | -0.006 | 0.004 | 0.026
TEX264 (UniProt Q9Y6I9) | -0.024 | 0.03 | -0.072 | -0.084 | -0.02
SNUPN (UniProt O95149) | -0.027 | 0.051 | 0.067 | 0.03 | 0.021
TBC1D23 (UniProt Q9NUY8) | -0.039 | 0.068 | 0.034 | -0.003 | -0.037
TGFBRAP1 (UniProt Q8WUH2) | -0.021 | 0.03 | 0.075 | -0.105 | -0.004
SYNE1 (UniProt Q8NF91) | -0.009 | 0.24 | 0.223 | -0.018 | -0.052
SLC25A38 (UniProt Q96DW6) | 0.014 | 0.034 | -0.035 | -0.035 | 0.014
SLC44A2 isoform 2 (UniProt Q8IWA5) | 0.002 | 0.077 | -0.022 | -0.045 | 0.065
SPR (UniProt P35270) | 0.026 | 0.04 | 0.031 | -0.058 | -0.105
SMARCA4 (UniProt P51532) | 0.073 | -0.023 | 0.244 | – | -0.027
TBC1D10B (UniProt Q4KMP7) | -0.021 | 0.062 | 0.014 | -0.026 | 0.006
SMC5 (UniProt Q8IY18) | 0.017 | 0.045 | -0.006 | -0.028 | -0.005
TAOK2 (UniProt Q9UL54) | – | – | – | 0.026 | –
THAP9 (UniProt Q9H5L6) | 0.093 | 0.167 | – | – | -0.046
SRSF9 (UniProt Q13242) | 0.045 | -0.452 | -0.38 | – | 0.041
TACC2 (UniProt O95359) | -0.031 | -0.03 | 0.166 | 0.011 | 0.05
SSBP4 (UniProt Q9BWG4) | 0.086 | – | – | 0.037 | –
SNX2 isoform 2 (UniProt O60749) | 0.092 | 0.217 | 0.094 | – | 0.066
TDP1 (UniProt Q9NUW8) | – | 0.068 | – | – | 0.054
SSBP4 (UniProt U3KPY3) | – | – | 0 | – | –
TANGO6 (UniProt Q9C0B7) | -0.139 | 0.052 | – | 0.018 | -0.086

Target | log2 fold change [1] | log2 fold change [2] | log2 fold change [3] | log2 fold change [4] | log2 fold change [5]
SLC38A7 (UniProt Q9NVC3) | 0.021 | -0.031 | -0.004 | -0.035 | 0.117
TAF6L (UniProt Q9Y6J9) | – | -0.209 | – | 0.048 | 0.073
SSR3 isoform 2 (UniProt Q9UNL2) | 0.016 | -0.087 | -0.107 | -0.078 | -0.168
TCOF1 isoform 3 (UniProt Q13428) | – | – | – | -0.093 | –
TCOF1 isoform 4 (UniProt Q13428) | 0.016 | 0.006 | 0.018 | 0.033 | 0.042
SLC9A6 isoform 3 (UniProt Q92581) | -0.057 | 0.003 | – | -0.005 | 0.089
TC2N (UniProt Q8N9U0) | – | – | 0.053 | 0.08 | –
STARD3NL (UniProt O95772) | 0.027 | 0.025 | 0.142 | 0 | 0.039
SLC6A6 (UniProt P31641) | -0.002 | 0.065 | 0.039 | 0.018 | 0.035
SSB (UniProt E7ERC4) | – | – | 0.188 | – | –
SMARCB1 (UniProt Q12824) | – | 0.057 | -0.041 | 0.015 | 0.18
SUN2 (UniProt Q9UH99) | 0.029 | -0.004 | -0.025 | 0.025 | -0.015
SLC4A2 (UniProt P04920) | -0.042 | 0.016 | 0.019 | -0.038 | 0.088
SLC8B1 (UniProt Q6J4K2) | 0.094 | 0.178 | 0.019 | – | -0.049
SLC35B4 (UniProt Q969S0) | 0.061 | – | -0.069 | -0.137 | –
SLC39A1 (UniProt Q9NY26) | – | -0.156 | – | – | 0.053
TM7SF3 (UniProt Q9NS93) | -0.058 | 0.104 | – | -0.037 | 0.196
SUPT5H isoform 2 (UniProt O00267) | – | – | -0.015 | – | –
SRFBP1 (UniProt Q8NEF9) | 0.011 | -0.14 | – | 0.048 | -0.013
SULT1A1 (UniProt P50225) | -0.083 | 0.064 | -0.021 | -0.06 | -0.066
TM7SF2 (UniProt O76062) | – | 0.182 | -0.129 | – | 0.159
SLC46A1 (UniProt Q96NT5) | – | -0.09 | 0.075 | 0.024 | 0.256
TBC1D20 isoform 3 (UniProt Q96BZ9) | 0.017 | 0.069 | -0.021 | – | -0.403 (active)
SUN1 isoform 9 (UniProt O94901) | – | -0.114 | 0.013 | 0.109 | 0.018
TIPRL (UniProt O75663) | -0.078 | 0.07 | 0.083 | 0.001 | -0.007
